In the supplement of paper PMC3334620:
Whole data set: some 33,000 sequences, median “E-score (-0.5 to 0.5)” near -8e-05, cut for the highest 2% near 0.23. What follows is part of a selection rich in the highest values, with near analogues and random picks from the rest.

These sequences were tested against T1, Nrg2 (UniProt P38082) (assay: PBM E-score (8-mer binding enrichment) (E-score (-0.5 to 0.5)); higher = stronger / more preferred TF binding). Conditions: protein concentration: 100 nM; construct: GST-full length.
T1 sequence: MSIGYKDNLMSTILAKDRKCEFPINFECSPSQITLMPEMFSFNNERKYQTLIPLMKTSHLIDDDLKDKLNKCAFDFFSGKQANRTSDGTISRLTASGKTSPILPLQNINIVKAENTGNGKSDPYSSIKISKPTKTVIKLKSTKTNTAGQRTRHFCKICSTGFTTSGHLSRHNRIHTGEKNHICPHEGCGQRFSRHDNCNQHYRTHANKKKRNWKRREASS
How it was run: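 Each ungapped eight-base word and its reverse complement, pooled, received an E-score from the Universal PBM Analysis Suite. Underlying scans, normalised with masliner, recorded fluorescent anti-GST bound to GST-tagged yeast transcription factors. These were applied at about 100-200 nM to universal all-10-mer Agilent arrays double-stranded by primer extension.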

Row | Sequence | PBM E-score
1 | ACGCGCGT | 0.17
2 | CCCAGTGC | 0.037
3 | GATCCAGA | 0.187
4 | CAGACCAA | 0.0347
5 | CATTTCCA | 0.237
6 | AGGGACTC | -0.0325
7 | ACTAGTGG | 0.123
8 | AGCGGCCT | -0.275
9 | GCCTGTAA | -0.225
10 | TCCCTGAA | 0.25
11 | GAACAATC | 0.0696
12 | CCGGACAA | 0.058
13 | GTCCTGGA | -0.261
14 | AAATATTG | 0.204
15 | CGACACCA | -0.124
16 | CCCCTAGA | 0.117
17 | AATGAGGG | -0.00097
18 | GCCCACCC | 0.184
19 | GCGCGCAC | 0.165
20 | CCTCGAGC | 0.267
21 | ATAAATAG | 0.0238
22 | AGGCGGGG | 0.0214
23 | AAGGGACT | 0.123
24 | GACCTCGA | 0.126
25 | ATACCGAC | -0.243
26 | ACGAAGCC | -0.0825

Row | Sequence | PBM E-score
27 | GGTCCAGA | 0.125
28 | ATATTATA | 0.0282
29 | CCCGCCAC | 0.269
30 | AGAGCTGA | 0.00384
31 | ATTCAGGG | 0.367
32 | AAACCGAT | -0.137
33 | ATCATTAA | 0.171
34 | TCGCGAAA | 0.161
35 | AAGCGGAA | -0.0181
36 | AAGGGGTC | 0.239
37 | GAACGCTC | -0.107
38 | ATCCAAAT | 0.0165
39 | AACATCGG | -0.137
40 | ATATCTCA | 0.238
41 | CACAAAAA | 0.131
42 | AGTTTGGG | 0.0374
43 | CACTTCGA | 0.0548
44 | ACCCTTAT | 0.28
45 | CTCGCGAA | -0.00662
46 | ACAAGAAC | 0.262
47 | CGGTGGCC | 0.0203
48 | ACAGGGAT | 0.295
49 | CGAGCTGA | 0.243
50 | CTATATAG | 0.00641
51 | CGCTTACG | -0.284
52 | ACTTAGCT | -0.202

Row | Sequence | PBM E-score
53 | GTATGATA | 0.281
54 | GCGAAACA | 0.0688
55 | ATACCGGA | -0.222
56 | AGACCGTA | -0.242
57 | AATTCGCC | 0.167
58 | CTTAGTAA | 0.0233
59 | CGATCTCC | -0.0956
60 | CGCGACAA | 0.308
61 | AACTTTGG | -0.0393
62 | CGAATCAG | 0.122
63 | ATGGCCCA | -0.0568
64 | CAAATATG | -0.0116
65 | GCTTCTCA | 0.00982
66 | AACTACAT | -0.038
67 | AAGGGGAT | 0.205
68 | CAATTCGG | 0.0993
69 | TATCCTGA | 0.202
70 | CACGCAGC | -0.0258
71 | CTTAATGA | 0.0652
72 | ATATTAAA | 0.29
73 | CACATACA | -0.0126
74 | TAAAGCCA | 0.0522
75 | CATACCAC | -0.0447
76 | GAACCCCA | 0.26
77 | ATCCGAAG | -0.0314
78 | ACTACGTA | 0.0132

Row | Sequence | PBM E-score
79 | CAATTATC | 0.289
80 | CCGCCCCC | -0.406
81 | ATTAGTCG | 0.143
82 | GCGAATTA | 0.279
83 | ATTTAGTC | 0.0158
84 | CAACCTAA | 0.059
85 | CACGGATA | 0.235
86 | ATGGTGTA | -0.0203
87 | AGCACAAC | 0.0937
88 | GCAATAAA | 0.269
89 | GAATATAA | 0.12
90 | AATATATA | 0.0908
91 | AAATCAGA | 0.129
92 | CCTAACTC | -0.0633
93 | CTCCTGTA | -0.111
94 | CGAGATTA | 0.252
95 | CGCAAAGA | 0.111
96 | CCACGGGC | -0.139
97 | GTCCCCAC | -0.178
98 | ATATATAC | 0.329
99 | ACGCCCCA | 0.179
100 | CCGAACAA | 0.0547
101 | AGCTAGCG | 0.00875
102 | AATCATAG | 0.235
103 | CGCCCGCC | 0.085
104 | GGATAGTA | 0.177

Row | Sequence | PBM E-score
105 | GTGCCAAA | -0.0122
106 | ATGGAATG | -0.0148
107 | AGATTGCG | 0.00885
108 | ATAATCCC | 0.24
109 | TAGCGTGA | 0.0132
110 | AACGCAGC | 0.253
111 | AGTAGTTC | 0.207
112 | AACTACTA | 0.296
113 | ACCTCCCG | -0.177
114 | AGTTTCAG | -0.0621
115 | AGCTAGCT | 0.244
116 | TACTGAAA | 0.242
117 | AGATTACG | 0.121
118 | CGTCAGGA | -0.112
119 | ATCCCTTA | 0.0558
120 | CGGCGAAC | -0.0868
121 | CCCAATAG | 0.00098
122 | GTATGAGA | 0.133
123 | GAATATTC | 0.24
124 | GAACCCCC | -0.322
125 | GTGACAAC | 0.112
126 | ACCGCGCG | 0.301
127 | CCGCCCCG | 0.309
128 | CACTGAAA | 0.0555
129 | CACCGCAA | 0.233
130 | CCGAACCA | -0.00203

Row | Sequence | PBM E-score
131 | ATGATGGG | 0.0257
132 | AGATCAAC | 0.07
133 | CCAACGGG | 0.0593
134 | ATTTCCAG | 0.0415
135 | ACTGTTTA | -0.0842
136 | CGGAACCG | -0.162
137 | GACCCTAC | 0.184
138 | GATACATC | 0.134
139 | ACAATACT | 0.241
140 | CAATTGCA | -0.0952
141 | TAATTATA | 0.319
142 | CGGGTCGC | -0.0689
143 | AGTGCACG | 0.0226
144 | CGACACAG | -0.0558
145 | CACCCGGG | -0.0923
146 | GGTGAGAA | -0.0568
147 | GGACCCTA | 0.305
148 | ACGCGGTA | -0.152
149 | TTATTAAA | 0.196
150 | AGGCTTGC | -0.173
151 | AGCGATCA | -0.156
152 | ATGAGACA | 0.0867
153 | CCCCTGTC | -0.151
154 | GCGCGGTA | 0.271
155 | AATATATG | 0.225
156 | ACTTTCGC | -0.0735

Row | Sequence | PBM E-score
157 | CCCCTTGA | 0.2
158 | AATATCGA | 0.244
159 | AGTATTAG | 0.273
160 | ATCCTGAA | 0.125
161 | ACAGAGGA | 0.00257
162 | GAACTGTC | 0.0447
163 | AACCCGTA | -0.0217
164 | ATAATCGA | 0.0835
165 | ACCGCAGA | -0.0429
166 | CGATCCTA | 0.00763
167 | GTCAGGCA | -0.108
168 | TTAATAAA | 0.201
169 | ATTATTCC | 0.0891
170 | AGGCATAT | -0.0234
171 | AACTTATC | 0.121
172 | AATCGCAG | 0.16
173 | AGAGCCCC | -0.139
174 | CATCTTAA | 0.251
175 | GTCACGCA | 0.0867
176 | CAACTCGA | 0.0207
177 | CCATGCCC | -0.111
